Activity calls are given as the source filed them. How the source made its calls: active means hit-call score of the fitted dose curve at least 0.9, where 1 is the maximum; inactive means score below 0.9.
These compounds were tested on Interleukin 17A (IL17A), IL17A (gene 3605) (assay: BSK_BT_xIL17A: BioMAP Diversity Plus: BT Assay for Interleukin 17A (IL17A) Biomarker Activity (AID 2284229)). Conditions: primary human B cells with PBMC.
Summary of the method: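 Human primary B cells plus PBMC, treated 24 h with chemicals; supernatant IL-17A quantified on Luminex xMAP beads. Gain of signal over DMSO control scored as activity.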

Row | SMILES | outcome | AC50
1 | CC(=O)/C=C/C1=C(C)CCCC1(C)C | inactive | 
2 | c1ccc2c(c1)c1cccc3ccc4cccc2c4c31 | inactive | 
3 | CNC[C@H](O)c1cccc(O)c1 | inactive | 
4 | CCCCCCCCCC=O | inactive | 
5 | CCCCC/C=C/C=C/C=O |  | 20 µM (active)
6 | CC(C)c1ccc(C(C)C)cc1 | inactive | 
7 | CCc1c(C)cc(N)c(CC)c1N | inactive | 
8 | CC(=O)O[C@]1(C(C)=O)CC[C@H]2[C@@H]3C[C@H](C)C4=CC(=O)CC[C@]4(C)[C@H]3CC[C@@]21C | inactive | 
9 | C=C[Si](OCC)(OCC)OCC | inactive | 
10 | Cc1ccc(O)c(C(C)(C)C)c1 | inactive | 
11 | CC(C)Oc1ccccc1O | inactive | 
12 | CN(CCOc1ccc(CC2SC(=O)NC2=O)cc1)c1ccccn1 (stereo not drawn) | inactive | 
13 | O=C=NC1CCC(CC2CCC(N=C=O)CC2)CC1 (stereo not drawn) | inactive | 
14 | c1ccc2sc(SN(C3CCCCC3)C3CCCCC3)nc2c1 | inactive | 
15 | O=C(O)C[C@H](O)C[C@H](O)/C=C/c1c(C2CC2)nc2ccccc2c1-c1ccc(F)cc1 |  | 2.42 µM (active)
16 | Cc1ccc(Nc2ccc(O)c3c2C(=O)c2ccccc2C3=O)cc1 | inactive | 
17 | COC(=O)c1ccc(C)cc1 | inactive | 
18 | N#Cc1ccc(CC(=NNC(=O)Nc2ccc(OC(F)(F)F)cc2)c2cccc(C(F)(F)F)c2)cc1 | inactive | 
19 | O=[N+]([O-])c1cc(C(F)(F)F)ccc1Cl | inactive | 

Row | SMILES | outcome | AC50
20 | C=C(C)C(=O)O[C@H]1C[C@@H]2CC[C@@]1(C)C2(C)C | inactive | 
21 | Nc1cc([N+](=O)[O-])ccc1Cl | inactive | 
22 | C#C[C@]1(O)CC[C@H]2[C@@H]3CCC4=Cc5oncc5C[C@]4(C)[C@H]3CC[C@@]21C |  | 24.4 µM (active)
23 | CCn1c2ccccc2c2cc(N)ccc21 | inactive | 
24 | CCCCCCCCCCCCCCCCCC(=O)OCC(CC)CCCC (stereo not drawn) | inactive | 
25 | CCCCC(CC)COCCC#N (stereo not drawn) | inactive | 
26 | CC(=O)Nc1ccccc1O | inactive | 
27 | O=C(O)c1cn(-c2ccc(F)cc2)c2cc(N3CCNCC3)c(F)cc2c1=O | inactive | 
28 | O=P(c1ccccc1)(c1ccccc1)c1ccccc1 | inactive | 
29 | CCCCC(CC)COC(=O)/C=C\C(=O)OCC(CC)CCCC (stereo not drawn) | inactive | 
30 | O=C(O)c1cn(C2CC2)c2cc(N3CCNCC3)c(F)cc2c1=O | inactive | 
31 | CC(C)(COC(=O)c1ccccc1)COC(=O)c1ccccc1 | inactive | 
32 | Cc1ccc2n[nH]nc2c1 | inactive | 
33 | O=C1CCCCCCCCCCCCCCO1 |  | 25.2 µM (active)
34 | CC1CCC(C(C)CS)CC1S (stereo not drawn) | inactive | 
35 | CC1COc2ccccc2N1C(=O)C(Cl)Cl (stereo not drawn) | inactive | 
36 | CCCCCCCCC=O | inactive | 
37 | O=C1OC2(c3cc(Br)c(O)c(Br)c3Oc3c2cc(Br)c(O)c3Br)c2c(Cl)c(Cl)c(Cl)c(Cl)c21 |  | 9.94 µM (active)
38 | BrC1CCC(Br)C(Br)CCC(Br)C(Br)CCC1Br (stereo not drawn) |  | 17.4 µM (active)

Source: PubChem BioAssay (EPA / NIEHS)
